# This excerpt belongs to a sample that is enriched for hits.
# Tb PYK inh: blocks Trypanosoma brucei pyruvate kinase; Q57TT1; AID 624173; Potency, µM (titrated, usually from 76.8 µM), inactives show at the highest dose activity, negative = inhibition, usual class: inhibitors; 410,000 compounds, 0.12% hits; TbPYK enzyme, Kinase-Glo Plus ATP luminescence, 45 min; note: potency is the fitted concentration of half-maximal effect; % is set by controls: 0 for no effect and ±100 for the full control effect; nearly all actives have a fitted effect of over 50% in size
#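 Activity of T. brucei pyruvate kinase was followed by Kinase-Glo Plus luminescence after the enzyme reacted 45 min at room temperature with 130 uM ADP (final) and substrate. Test compounds were added before ADP at multiple concentrations.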
# Sm TGR inh: inhibitors of Schistosoma mansoni thioredoxin glutathione reductase | purified TGR, DTNB reduction, TNB absorbance 405 nm | 360,000 compounds, 3% hits | Q962Y6 | Potency, µM (doses to about 114 µM), without a hit: top-dose activity change, negative = inhibition, usual class: inhibitors | AID 485364; note: potency is the fitted concentration of half-maximal effect; % is set by controls: 0 for no effect and ±100 for the full control effect; nearly all actives have a fitted effect of over 60% in size
#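 First, TGR (20 nM dispensed) and NADPH were mixed with compound. Second, a 15 min room-temperature incubation followed. Third, further NADPH and then DTNB were added to start the reaction. Finally, TNB absorbance was monitored kinetically.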
# CHX counter: counter-screen hit for Shiga toxin inhibitors, cycloheximide; cell reporter, cycloheximide protein synthesis inhibition counterscreen; max response, %; 300,000 compounds, 12% hits; in the data active = max response mostly above about 13%, no sharp cut-off; inactive = mostly below about 14%; note: read at 38.3 µM for the half of the compounds with a filed dose; 0% is about no effect
# Shiga inhibitor: Shiga toxin inhibition; Vero cells, Shiga toxin protein synthesis inhibition reporter; inhibition, % at 38.7 µM; 290,000 compounds, 9.2% hits; AID 2315; in the data active = inhibition mostly above about 28%, no sharp cut-off; inactive = mostly below about 43%; note: 0% is about no effect
# FBPA Giardia inh: inhibitors of Giardia lamblia fructose-1,6-bisphosphate aldolase. A8B2U2. purified Giardia FBPA. Potency, µM (doses to about 59.6 µM), without a hit: top-dose activity, negative = inhibition, actives largely listed as inhibitors. 290,000 compounds, 0.71% hits. AID 2451; note: potency is the fitted concentration of half-maximal effect; % is set by controls: 0 for no effect and ±100 for the full control effect; nearly all actives have a fitted effect of over 55% in size
# Target sequence (A8B2U2 whole entry, looked up): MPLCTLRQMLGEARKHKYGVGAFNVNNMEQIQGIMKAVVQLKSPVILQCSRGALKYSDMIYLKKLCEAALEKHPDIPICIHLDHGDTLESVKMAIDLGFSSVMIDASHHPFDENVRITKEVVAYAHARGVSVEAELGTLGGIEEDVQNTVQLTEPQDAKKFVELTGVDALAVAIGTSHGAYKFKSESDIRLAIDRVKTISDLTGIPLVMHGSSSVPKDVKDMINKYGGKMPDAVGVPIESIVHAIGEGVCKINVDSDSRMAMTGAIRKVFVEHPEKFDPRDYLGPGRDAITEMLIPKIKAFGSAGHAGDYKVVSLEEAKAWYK
#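 40 nM FBPA preincubated 10 min at RT with compound (up to 57.5 uM final), then substrate plus GAPDH/TPI/NAD/arsenate coupling and diaphorase/resazurin added. Fluorescence read after 20 min at RT, 525/598 nm.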
# LmPK inh: blocks Leishmania mexicana pyruvate kinase activity; 290,000 compounds, 0.37% hits; Q27686; AID 1721; purified LmPK, Kinase-Glo ATP luminescence, 1 h; Potency, µM (series often up to 57.5 µM), without a hit: at the top dose activity change, negative = inhibition, most hits filed as inhibitors; note: potency is the fitted concentration of half-maximal effect; % is set by controls: 0 for no effect and ±100 for the full control effect
#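 Kinase-Glo luminescence read after 1 h RT reaction of 0.1 nM LmPK with 0.5 mM PEP and 0.1 mM ADP. Activity scaled between uninhibited and enzyme-free controls.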
# * marks the source's active call; other numbers are inactive results; ? = inconclusive; . = no result given. Unless noted, calls come from the whole dose curve; as a rule, active = well fitted curve in the direction sought with a large enough effect; inconclusive = small, poorly fitted or top-dose-only effect, or another doubt; inactive = no such curve, though single readings can be large; an effect the other way counts as inactive or inconclusive.
SMILES,Tb PYK inh,Sm TGR inh,CHX counter,Shiga inhibitor,FBPA Giardia inh,LmPK inh
COc1ccccc1C1=NN(C(=O)c2ccccc2)C(c2ccc(Br)cc2)C1 (stereo not drawn),-2%,0%,17*,9,15%,-1%
O=C(c1ccc(Cl)c(Cl)c1)N1CCN(c2ccccn2)CC1,3%,0%,1,-7,2%,-3%
O=P(O)(O)OC(Cn1cncn1)(Cn1cncn1)c1ccc(F)cc1F,3%,.,.,.,.,.
O=C(CN1C(=O)NC(c2ccccc2)(c2ccccc2)C1=O)N1CCOCC1,2%,3%,.,.,.,.
Cc1c(C(=O)N2CCN(c3ccccn3)CC2)oc2ccccc12,-5%,-10%,20*,67*,17%,14%
CN(C)C(CNC(=O)CCc1nc2ccccc2s1)c1ccccc1 (stereo not drawn),2%,5%,5,-3,2%,0%
O=C(Nc1cccc(S(=O)(=O)NCc2ccco2)c1)c1cc(-c2ccc(F)cc2)nc2ccccc12,8%,-10%,39*,70*,-14%,-3%
COc1cc(/C=C2\SC(=S)N(CCC(=O)Nc3cccc(O)c3)C2=O)cc(OC)c1OC,-22%,6%,8,.,-5%,14%
CC1=NN(c2ccccc2)C(=O)C1C(=O)c1ccccc1 (stereo not drawn),-3%,-26%,7,10,6%,3%
O=C(Cn1cc(C(=O)C(F)(F)F)c2ccccc21)N1CCCCCC1,-3%,-6%,.,.,.,.
CCCCN1C(=S)NC[C@@H]1Cc1ccc(O)cc1,-13%,11%,7.2*,-6,-8%,1%
O=C(COC(=O)c1cccc(NC(=O)c2ccc(Br)cc2)c1)c1ccc(Cl)cc1,-5%,-2%,.,.,.,.
CCCCC(CC)CNC(=O)CN1C(=O)CSc2ccc(S(=O)(=O)N3CCOCC3)cc21 (stereo not drawn),-1%,2%,.,.,.,.
CC(=O)/C(=N/Nc1cccc(C)c1)N1CCOCC1,1%,50µM*,-3,-13,-13%,5%
COc1ccc(C(=O)CSc2nccn2C)c(OC)c1,-9%,5%,50*,57*,.,-18%
CCOc1ccc(NC(=O)Cn2c(=O)n(Cc3ccco3)c(=O)c3ccc(C(=O)NC4CCCC4)cc32)cc1,1%,2%,.,.,.,.
Cc1ccc(S(=O)(=O)N(CC(=O)N2CCc3ccccc3C2)c2ccc(C)c(C)c2)cc1,-5%,3%,.,.,.,.
CC(=O)N=C1SC2CS(=O)(=O)CC2N1c1ccc(-c2nc3ccc(C)cc3s2)cc1 (stereo not drawn),.,-12%,18*,54*,9%,-1%
CCC(=O)Nc1ccc(C(=O)NNC(=O)C(c2ccccc2)c2ccccc2)cc1,-1%,3%,-6,-2,-5%,7%
O=C(Nc1nc2ccc(S(=O)(=O)N3CCCC3)cc2s1)c1ccccn1,?,-12%,38*,60*,?,?
CCCC[C@H]1CCCO[C@@](C(=O)NCc2ccc(C)o2)(C(F)(F)F)C1,.,.,-1,-4,-4%,.
Cc1ccccc1NC(=O)C1Cc2ccccc2C(=O)O1 (stereo not drawn),-1%,0%,14*,17,2%,-1%
Cc1cc2c(c(C)c1Cl)C(c1ccc3c(c1)OCO3)CC(O)(c1ccccc1)O2 (stereo not drawn),.,.,-1,-3,-10%,.
O=C(N/N=C/c1cccnc1)c1ccco1,0%,-4%,26*,66*,4%,-9%
Cc1cccc(N2CC(c3nc4ccccc4n3CCC3CCCCC3)CC2=O)c1 (stereo not drawn),-5%,3%,.,.,.,.
SMILES,Tb PYK inh,Sm TGR inh,CHX counter,Shiga inhibitor,FBPA Giardia inh,LmPK inh
CCCCNC(=O)C(CC)Sc1nc2ccccc2c(=O)n1Cc1ccco1 (stereo not drawn),-9%,-21%,.,.,.,.
COCc1cc(C)nc(SCc2ccc(Cl)cc2)c1C#N,-6%,-5%,4,16,10%,0%
CCn1c(C(=O)N2CCCC(C(=O)N3CCN(c4ccccc4)CC3)C2)cc2sccc21 (stereo not drawn),-7%,-8%,.,.,.,.
C(=N\Nc1nc(Nc2ccccc2)nc(N2CCOCC2)n1)/c1c[nH]c2ccccc12,-5%,5%,21*,20,-6%,-2%
Cc1ccc(NC(=O)CSCC(=O)Nc2ncc3c(n2)CC(c2ccco2)CC3=O)cc1 (stereo not drawn),-24%,50µM*,7,14,-12%,-1%
Cc1cc(C)c2c(c1)/C(=N/NC(=O)c1cc(C)oc1C)CCC2,-8%,-4%,36*,26,16%,1%
CCOc1ccc(C(=O)Nc2nnc(S(=O)(=O)Nc3ccccc3C)s2)cc1,-3%,-1%,-1,1,-6%,-9%
C/C(=N/NC(=O)c1ccc(Cn2cccn2)o1)c1cccc(NC(=O)c2ccncc2)c1,-2%,-9%,19*,11,-4%,-2%
FC(F)(F)c1nc(=S)c2ccccc2[nH]1,?,2µM*,1,-3,?,-29%
Cc1cccc(-c2cc3nc(C)cc(NCCCn4ccnc4)n3n2)c1,3%,-2%,19,-13,-1%,7%
O=C(c1sc2ccccc2c1Cl)N1CCC2(CC1)OCCO2,-1%,6%,12*,17,2%,5%
Cc1cc2n(n1)CCC(=O)N2Cc1ccc(C(=O)Nc2cccc(C(F)(F)F)c2)cc1,3%,3%,.,.,.,.
COC(=O)C1CN(C(=O)COc2ccc(Cl)cc2Cl)c2ccccc2O1 (stereo not drawn),-14%,3%,16,3,6%,11%
NS(=O)(=O)c1ccc(N/N=C/C=C/c2ccccc2[N+](=O)[O-])cc1,1%,-21%,37*,80*,-2%,11%
O=[N+]([O-])c1ccccc1Oc1cnc2ccccc2n1,-2%,-6%,2,-3,-16%,0%
CC(C)NS(=O)(=O)c1ccc(CCC(=O)NCc2ccccn2)cc1,1%,100µM*,-3,.,-1%,-1%
Cc1ccc(OCCn2cncn2)c([N+](=O)[O-])c1,-10%,13%,-4,14,4%,6%
CC(=O)NNc1ncnc2ccccc12,-2%,1%,8,3,0%,4%
C#Cc1cccc(NC(=O)c2ccc3c(c2)C(=O)N(Cc2cccnc2)C3=O)c1,-11%,1%,39*,-12,.,-7%
Cc1oc2c(c1C(=O)c1ccc(Cl)cc1)C(=O)C(=O)c1ccccc1-2,3%,?,6,-2,0.89µM*,-1%
NNC(=S)NC1CCCCC1,-1%,-5%,13*,43*,?,-4%
Cc1ccc(NC(=O)c2ccncc2)cc1[N+](=O)[O-],-5%,6%,19*,16,1%,2%
CCCOc1cccc(-c2cc(-c3n[nH]c(=S)n3CC)c3ccccc3n2)c1,-30%,0%,-2,16,-3%,0%
NC(=O)c1c(N)sc2c1CCCC2,?,13µM*,16,15,?,7%
O=C(Nc1cccc(C(=O)N2CCN(c3ccccc3)CC2)c1)c1ccco1,-3%,-11%,7,7,.,0%
O=C(CSC1=Nc2ccccc2N=C(c2ccc(F)cc2)C1)NCc1ccccc1,6%,1%,.,.,.,.
NC(=O)C1(N2CCCCC2)CCN(C(=O)c2cc(COc3c(F)cccc3F)on2)CC1,-8%,.,.,.,.,.
